Measurements taken from PubChem BioAssay.
Activity calls are given as the source filed them.

Key:
[1] = test system: Plasmodium falciparum Sir2 (PF13_0152, Sir2A); assay: Plasmodium falciparum Sir2A binding compounds – biochemical, small-molecule microarray, 635 nm fluorescence, primary screen (AID 1098); conditions: fluorescence 635 nm, higher = more signal;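 further: score merges spot fluorescence intensity with its signal-to-noise ratio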
[2] = probe aDKK1 binding to arrayed compounds – biochemical, biotinylated probe, 635/667 nm fluorescence, primary screen (AID 1099); conditions: small-molecule microarray, higher = more signal;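 further: score merges 667nm spot fluorescence with signal to noise across triplicate slides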
[3] = probe aCHRDL2 binding to arrayed compounds – biochemical, biotinylated probe, 635/667 nm fluorescence, primary screen (AID 1100); conditions: small-molecule microarray, higher = more signal
[4] = change in splice reporter luminescence, either direction, cell-based, HEK293, spliceosome inhibition project, primary screen (AID 1101); conditions: HEK293 splicing luciferase reporter, 24 h, higher = more signal, called active from +8 up or from −8 down;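 further: HEK293 cells carrying a splicing-competent luciferase reporter gene; test concentration not given here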
[5] = target: Fibroblast growth factor 10 (Homo sapiens) (UniProt O15520); assay: compounds binding fibroblast growth factor 10 – biochemical, small-molecule microarray, 635 nm fluorescence, primary screen (AID 1102); conditions: FGF10 binding, fluorescence 635 nm, higher = more signal
Fibroblast growth factor 10 (Homo sapiens), sequence (O15520 whole entry, looked up): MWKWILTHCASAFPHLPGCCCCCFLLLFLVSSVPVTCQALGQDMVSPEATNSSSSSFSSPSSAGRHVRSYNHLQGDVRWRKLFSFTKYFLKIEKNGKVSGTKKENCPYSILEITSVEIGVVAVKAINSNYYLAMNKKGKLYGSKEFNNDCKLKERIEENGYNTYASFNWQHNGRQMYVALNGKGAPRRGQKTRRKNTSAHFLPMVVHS

[6] = test system: glycogen synthase kinase-3 (GSK3A per assay name; protocol says GSK3B); assay: compounds binding glycogen synthase kinase-3 – biochemical, small-molecule microarray, 635 nm fluorescence, GSK3A, primary screen (AID 1103); conditions: fluorescence 635 nm, higher = more signal; further: the record names both GSK3A and GSK3B
[7] = target: Epidermal growth factor receptor (Homo sapiens) (UniProt P00533); assay: compounds binding epidermal growth factor receptor – biochemical, small-molecule microarray, 635 nm fluorescence, primary screen (AID 1104); conditions: EGFR binding, higher = more signal;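 further: score merges 667 nm emission intensity with spot signal to noise over triplicate slides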
Epidermal growth factor receptor (Homo sapiens), sequence (P00533 whole entry, looked up): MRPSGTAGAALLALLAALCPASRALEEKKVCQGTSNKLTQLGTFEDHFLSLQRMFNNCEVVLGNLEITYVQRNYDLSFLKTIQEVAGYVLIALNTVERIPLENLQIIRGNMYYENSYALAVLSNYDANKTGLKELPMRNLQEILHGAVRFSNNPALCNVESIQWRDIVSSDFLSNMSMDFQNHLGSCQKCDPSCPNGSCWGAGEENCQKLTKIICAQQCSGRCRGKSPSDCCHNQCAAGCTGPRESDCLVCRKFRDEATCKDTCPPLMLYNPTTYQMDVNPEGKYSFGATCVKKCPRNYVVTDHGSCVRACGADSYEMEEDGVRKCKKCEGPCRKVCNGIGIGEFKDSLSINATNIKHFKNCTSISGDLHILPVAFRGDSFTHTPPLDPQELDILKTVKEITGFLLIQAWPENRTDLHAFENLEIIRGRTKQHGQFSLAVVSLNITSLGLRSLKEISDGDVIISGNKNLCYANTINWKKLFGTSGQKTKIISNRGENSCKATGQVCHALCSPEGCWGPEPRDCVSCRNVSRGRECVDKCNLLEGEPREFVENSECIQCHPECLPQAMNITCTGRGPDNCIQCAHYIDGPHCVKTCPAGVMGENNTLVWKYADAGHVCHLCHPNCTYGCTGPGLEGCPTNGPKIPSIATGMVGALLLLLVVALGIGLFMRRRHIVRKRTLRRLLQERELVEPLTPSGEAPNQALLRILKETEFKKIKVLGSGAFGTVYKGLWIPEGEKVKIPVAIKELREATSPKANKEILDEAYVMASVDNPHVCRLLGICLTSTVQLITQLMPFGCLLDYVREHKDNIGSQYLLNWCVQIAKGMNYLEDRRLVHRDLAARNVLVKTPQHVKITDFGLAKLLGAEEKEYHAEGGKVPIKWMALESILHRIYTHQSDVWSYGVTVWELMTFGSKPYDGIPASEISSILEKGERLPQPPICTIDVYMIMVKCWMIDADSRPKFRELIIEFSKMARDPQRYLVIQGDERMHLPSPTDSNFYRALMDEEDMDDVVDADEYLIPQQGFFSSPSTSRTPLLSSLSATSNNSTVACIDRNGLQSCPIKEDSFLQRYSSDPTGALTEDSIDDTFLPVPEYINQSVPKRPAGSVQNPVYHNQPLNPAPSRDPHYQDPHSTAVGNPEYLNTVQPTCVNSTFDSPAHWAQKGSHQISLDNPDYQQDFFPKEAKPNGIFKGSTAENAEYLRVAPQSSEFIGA

[8] = target: Follistatin-related protein 3 (Homo sapiens) (UniProt O95633); assay: compounds binding follistatin-related protein 3 – biochemical, small-molecule microarray, 635 nm fluorescence, primary screen (AID 1105); conditions: FSTL3 binding, higher = more signal;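 further: score merges emission near 667 nm and signal to noise per printed spot across three slides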
Follistatin-related protein 3 (Homo sapiens), sequence (O95633 whole entry, looked up): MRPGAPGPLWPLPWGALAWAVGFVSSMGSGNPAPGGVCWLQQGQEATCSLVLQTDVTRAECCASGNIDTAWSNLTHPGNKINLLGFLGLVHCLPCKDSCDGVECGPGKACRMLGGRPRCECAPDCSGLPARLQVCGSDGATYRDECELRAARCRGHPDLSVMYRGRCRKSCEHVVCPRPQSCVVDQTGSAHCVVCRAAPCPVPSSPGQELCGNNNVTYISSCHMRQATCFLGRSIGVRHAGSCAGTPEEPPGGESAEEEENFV

[9] = target: Dickkopf-related protein 1 (Homo sapiens) (UniProt O94907); assay: small molecules binding DKK1 protein – biochemical, small-molecule microarray, 635 nm fluorescence scan, primary screen (AID 1106); conditions: higher = more signal;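 further: score merges emission near 667 nm with signal to noise over three replicate slides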
Dickkopf-related protein 1 (Homo sapiens), sequence (O94907 whole entry, looked up): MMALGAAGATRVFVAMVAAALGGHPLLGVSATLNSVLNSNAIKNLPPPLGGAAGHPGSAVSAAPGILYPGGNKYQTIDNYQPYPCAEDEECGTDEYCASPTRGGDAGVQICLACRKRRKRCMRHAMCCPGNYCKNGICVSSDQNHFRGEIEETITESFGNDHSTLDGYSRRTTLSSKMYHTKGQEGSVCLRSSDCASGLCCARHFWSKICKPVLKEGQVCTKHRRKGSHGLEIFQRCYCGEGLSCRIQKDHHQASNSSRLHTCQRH

[10] = test system: Inhibin beta A chain (activin A); assay: small molecules binding activin A – biochemical, small-molecule microarray, 635 nm fluorescence scan, primary screen (AID 1107); conditions: INHBA, higher = more signal;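 further: mouse activin A protein probed at 4.33 µg/mL on printed slides; score merges bound-protein fluorescence near 667 nm with spot signal-to-noise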
[11] = test system: Human papillomavirus type 1a protein E7 (residues 44-93); assay: small molecules binding HPV E7 44-93 – biochemical, small-molecule microarray, residues 44-93, 635 nm fluorescence, primary screen (AID 1108); conditions: fluorescence 635 nm, higher = more signal;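 further: E7 fragment applied at 1 µg/mL in TBST for 1 h at 4 C; score combines spot fluorescence with its signal to noise ratio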
[12] = hepatitis C replication reporter changes, two-sided – Huh7 cells, luciferase reporter, HCV replication inhibitor project, primary screen (AID 1109); conditions: Huh7 HCV replicon luciferase reporter, 48 h; higher = more signal;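 further: huh7 hepatoma cells harbouring a luciferase neomycin HCV replicon reporter; luciferase luminescence as measure of HCV replicon replication; test concentration not given here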
[13] = target: Left-right determination factor 2 (Homo sapiens) (UniProt O00292); assay: small molecules binding LEFTY2 protein – biochemical, small-molecule microarray, 635 nm fluorescence scan, primary screen (AID 1110); conditions: higher = more signal
Left-right determination factor 2 (Homo sapiens), sequence (O00292 whole entry, looked up): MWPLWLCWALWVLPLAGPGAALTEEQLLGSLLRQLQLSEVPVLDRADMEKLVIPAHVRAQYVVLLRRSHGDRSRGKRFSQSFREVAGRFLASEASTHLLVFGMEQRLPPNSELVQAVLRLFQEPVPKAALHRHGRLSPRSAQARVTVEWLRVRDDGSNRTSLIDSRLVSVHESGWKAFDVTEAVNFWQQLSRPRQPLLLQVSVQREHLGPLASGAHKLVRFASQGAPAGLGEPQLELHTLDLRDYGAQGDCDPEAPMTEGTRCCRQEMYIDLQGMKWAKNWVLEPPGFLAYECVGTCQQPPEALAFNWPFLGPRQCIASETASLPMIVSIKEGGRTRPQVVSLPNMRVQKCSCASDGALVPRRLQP

[14] = target: Calmodulin-1 (Homo sapiens) (UniProt P0DP23); assay: small molecules binding calmodulin-1 with EGTA – biochemical, small-molecule microarray, Cy5-labelled CALM1, profiling panel (AID 1111); conditions: Cy5-CALM1 binding fluorescence, higher = more signal;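 further: labelled calmodulin applied in Tris saline Tween buffer holding calcium plus EGTA and DTT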
[15] = target: Calmodulin-1 (Homo sapiens) (UniProt P0DP23); assay: small molecules binding Ca-loaded calmodulin-1 – biochemical, small-molecule microarray, Cy5-labelled CALM1, plus calcium, artefact control for SMM control-protein annotation, profiling panel (AID 1112); conditions: Cy5-CALM1 binding fluorescence, higher = more signal;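 further: score merges spot fluorescence with signal to noise from triplicate slides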
[16] = probe aWnt5a binding to arrayed compounds – biochemical, biotinylated probe, 635/667 nm fluorescence, primary screen (AID 1113); conditions: small-molecule microarray, higher = more signal;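 further: score merges 667 nm fluorescence intensity with signal-to-noise per printed feature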
[17] = probe aShh binding to arrayed compounds – biochemical, biotinylated probe, 635/667 nm fluorescence, primary screen (AID 1114); conditions: small-molecule microarray, higher = more signal;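 further: probe is biotin-labelled aShh protein from a stem cell growth factor screen; measures binding of labelled protein to compounds printed on the slide; score merges feature fluorescence at 667 nm with signal-to-noise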
[18] = probe aNog binding to arrayed compounds – biochemical, biotinylated probe, 635/667 nm fluorescence, primary screen (AID 1115); conditions: small-molecule microarray, higher = more signal;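 further: probe is biotinylated aNog protein used at 0.15 µg/mL for 1 h at 4 C; z-score combines 667 nm fluorescence of each spot with its signal to noise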
[19] = target: Torsin-1A-interacting protein 1 (Homo sapiens) (UniProt Q5JTV8); assay: compound microarray binding of lysate hLAP1 – cell lysate, small-molecule microarray, COS7 lysate, 635/667 nm fluorescence, primary screen (AID 1116); conditions: 635 nm fluorescence, higher = more signal
Torsin-1A-interacting protein 1 (Homo sapiens), sequence (Q5JTV8 whole entry, looked up): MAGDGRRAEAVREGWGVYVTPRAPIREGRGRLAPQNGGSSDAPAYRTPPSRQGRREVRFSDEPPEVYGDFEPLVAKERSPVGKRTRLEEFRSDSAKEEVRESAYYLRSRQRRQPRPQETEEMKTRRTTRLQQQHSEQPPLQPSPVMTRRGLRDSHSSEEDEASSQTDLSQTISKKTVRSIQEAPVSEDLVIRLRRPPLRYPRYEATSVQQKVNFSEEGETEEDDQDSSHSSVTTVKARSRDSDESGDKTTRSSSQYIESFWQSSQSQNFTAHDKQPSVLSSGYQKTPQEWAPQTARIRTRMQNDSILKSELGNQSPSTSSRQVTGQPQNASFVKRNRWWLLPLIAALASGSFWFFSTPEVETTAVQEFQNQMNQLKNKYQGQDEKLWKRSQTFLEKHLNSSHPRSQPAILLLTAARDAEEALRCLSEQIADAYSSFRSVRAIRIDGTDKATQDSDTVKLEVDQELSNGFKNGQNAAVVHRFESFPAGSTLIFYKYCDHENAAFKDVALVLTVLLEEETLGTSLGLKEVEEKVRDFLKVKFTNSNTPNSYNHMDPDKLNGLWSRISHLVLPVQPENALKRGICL

[20] = target: Alpha-bungarotoxin (Bungarus multicinctus) (UniProt P60615); assay: compounds binding labelled alpha-BTX control protein – biochemical, small-molecule microarray, Alexa647 label, 635/667 nm fluorescence, artefact control for SMM control protein annotation, profiling panel (AID 1117); conditions: alpha-BTX-A647 binding fluorescence, higher = more signal
Alpha-bungarotoxin (Bungarus multicinctus), sequence (P60615 whole entry, looked up): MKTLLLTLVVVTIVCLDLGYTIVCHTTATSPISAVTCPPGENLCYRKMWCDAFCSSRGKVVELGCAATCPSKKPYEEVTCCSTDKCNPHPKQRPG

Compound | composite z-score [1] | composite z-score [2] | composite z-score [3] | z-score [4] | composite z-score [5] | composite z-score [6] | composite z-score [7] | composite z-score [8] | composite z-score [9] | composite z-score [10] | composite z-score [11] | z-score [12] | composite z-score [13] | composite z-score [14] | composite z-score [15] | composite z-score [16] | composite z-score [17] | composite z-score [18] | composite z-score [19] | composite z-score [20]
CC(C)(C)N1CC=CC23O[C@@H]4C=CCOC(=O)[C@@H]4[C@H]2C(=O)N(CCCCCCO)[C@@H]3C1=O (stereo not given in full) | 1.09 | -0.102 | 0.65 | 0.804 (inactive) | -1.59 | -0.708 | -1.04 | -1.34 | -1.34 | 0.294 | -1.38 | 0.397 | -0.84 | -0.243 | -0.123 | -0.206 | -0.291 | -0.357 | -0.252 | -0.348
Cn1cccc1C(O)C1C=CC2C(=O)NC(=O)C2N1Nc1ccc(Cl)cc1Cl (stereo not given) | 1.21 | 1.3 | 1.33 | 1.08 (inactive) | 0.914 | 0.593 | 0.295 | 1.34 | -0.43 | 0.657 | 0.981 | -0.202 | -0.378 | 2.24 | 0.879 | 0.0044 | 0.184 | 1.92 | 2.08 | 2.28
C=CC[C@]1(C(=O)NCCN2CCOCC2)N=C(c2ccc(OCCCO)cc2)O[C@H]1c1ccccc1CN=[N+]=[N-] | 0.817 | 0.96 | 0.723 | 0.346 (inactive) | 1.2 | 0.703 | 0.409 | -0.0125 | 1.54 | 1.57 | 0.396 | -1.59 | 0.632 | 0.21 | -0.528 | 0.0023 | -0.203 | -0.193 | 0.554 | -0.0452
COC(=O)c1ccc([C@H](NC(=O)c2ccco2)[C@]2(C)C[C@H]2C2CCCCC2)cc1 | -1.05 | 0.642 | 1.06 | 2.43 (inactive) | -0.32 | -1.22 | -0.808 | -1.03 | -1.09 | 0.447 | -0.0855 | -0.978 | -1.6 | 1.51 | 1.39 | -0.096 | 0.142 | 1.46 | -0.101 | 0.351
[N-]=[N+]=NCc1ccccc1[C@@H]1OC(c2ccc(OCCCO)cc2)=N[C@]1(CCS(=O)(=O)c1ccccc1)C(=O)NCC(O)CO (stereo not given in full) | 1.46 | 0.76 | 1.03 | -1.33 (inactive) | 1.22 | -0.323 | -0.0077 | 0.6 | -0.227 | 0.736 | 0.711 | -1.2 | -0.275 | 2.14 | 0.701 | 0.0799 | 0.0062 | 0.975 | 4.4 | 2.17
COC(=O)CCCCCCC(=O)Nc1ccc(NC(=O)CCCC[P+](c2ccccc2)(c2ccccc2)c2ccccc2)cc1 | 0.5 | -0.238 | -0.842 | -0.186 (inactive) | 1.38 | 0.686 | 0.758 | 0.955 | 1.16 | 0.59 | -0.0924 | 0.319 | 0.749 | -0.0302 | -0.516 | -0.0751 | -0.147 | -0.209 | 0.533 | -0.573
O=C(NCc1ccccc1)[C@@H]1c2ccccc2C(=O)N(Cc2ccccc2C(F)(F)F)[C@H]1c1ccc(CO)cc1 | 1.61 | -0.299 | 0.752 | -0.452 (inactive) | 0.112 | -0.076 | -0.406 | -0.45 | -1.09 | 0.212 | 0.966 | 0.129 | -0.948 | -0.526 | -0.317 | -0.252 | -0.419 | -0.383 | -0.934 | -0.166
COc1ccc(CCN2C(=O)[C@@]3(Cc4ccccc42)c2ccccc2C(=O)N(Cc2ccccc2OC)[C@H]3c2ccc(CO)cc2)cc1 | 0.9 | 0.533 | 0.406 | -0.942 (inactive) | -0.783 | -0.49 | -0.951 | -1.14 | -1.33 | 0.359 | -0.131 | -0.601 | -1.03 | 0.0678 | 0.466 | -0.1 | -0.155 | 0.898 | -0.119 | -0.749
CC(C)(C)OC(=O)CC[C@@]1(C(=O)NCc2ccccc2)N=C(c2ccc(OCCCO)cc2)O[C@@H]1c1ccccc1N=[N+]=[N-] | 0.71 | 1.03 | 1.29 | -1.18 (inactive) | 1.39 | 1.18 | 0.373 | 1.26 | 0.0295 | 0.795 | 0.912 | -0.339 | 0.529 | 1.15 | 0.493 | 0.112 | 0.232 | 1.9 | 0.899 | 2.1
C=CCC(OC(C)=O)[C@@H]1[C@@H](N(Cc2cc3ccccc3o2)C(=O)c2ccc(C)cc2)c2cc(OCCCO)ccc2N1C(=O)Cc1ccc(OC)cc1 (stereo not given in full) | -0.0682 | -0.199 | 0.33 | -0.669 (inactive) | 0.289 | 0.121 | -0.147 | 0.087 | 0.0807 | 1.01 | -0.098 | -0.169 | -0.0667 | -0.254 | -0.583 | 0.0317 | 0.136 | -0.318 | -0.0471 | 0.203
C=CCOC(=O)[C@H]1[C@@H]2C(=O)O[C@@H](c3ccccc3)[C@@H](c3ccccc3)N2[C@@H](c2ccc(OCCOC(=O)[C@@H]3C[C@@H]4C(=O)N5CCC[C@H]5C(=O)N4[C@@H]3c3ccc(O)cc3)cc2)[C@]12C(=O)Nc1ccc(I)cc12 | 0.637 | -0.102 | 0.357 | 0.431 (inactive) | 0.53 | 0.195 | 0.482 | 0.594 | 1.39 | 0.372 | -0.0566 | -1.71 | 0.621 | 0.793 | 0.29 | -0.117 | -0.155 | 0.633 | 0.521 | 0.881
